Columns and labels:
Type in all cases: functional
Plasmodium falciparum [1] = experiment: GSK_TCMDC: Inhibition of Plasmodium falciparum 3D7 in whole red blood cells, using parasite LDH activity as an index of growth. Test compounds present at 2uM
Plasmodium falciparum [2] = experiment: GSK_TCMDC: Inhibition of Plasmodium falciparum Dd2 in whole red blood cells, using parasite LDH activity as an index of growth. Test compounds present at 2uM
HepG2 = experiment: GSK_TCMDC: Percent inhibition of human HepG2 cell line. Test compounds present at 10uM.

## O=C(NCCN1CCCC1)c1cccc(Nc2nccc(Nc3ccc(Oc4ccccc4)cc3)n2)c1
Plasmodium falciparum [1]
  Inhibition: 100%
Plasmodium falciparum [2]
  Inhibition: 18%
HepG2
  Inhibition: 33%

## Cc1c(Cl)ccc2c(C(=O)Nc3ccncc3)cc(-c3cccnc3)nc12
Plasmodium falciparum [1]
  Inhibition: 99%
Plasmodium falciparum [2]
  Inhibition: 83%
HepG2
  Inhibition: 16%

## CCN(CC)CCNc1nccc(N(C)c2ccc(NC(=O)Nc3cc(C(F)(F)F)ccc3F)cc2)n1.O=C(O)C(F)(F)F
Plasmodium falciparum [1]
  Inhibition: 97%
Plasmodium falciparum [2]
  Inhibition: 25%
HepG2
  Inhibition: 74%

## COc1ccc(C(=O)N[C@@H](CC(C)C)C(=O)N[C@H](/C=N/NC(=O)c2ccccc2)CCc2ccccc2)cc1OCCN1CCOCC1
Plasmodium falciparum [1]
  Inhibition: 96%
Plasmodium falciparum [2]
  Inhibition: 86%
HepG2
  Inhibition: 2%

## Cc1cc(-c2ccc(NC(=O)N3CCc4cc(Cl)c(N5CCN(C)CC5)cc43)cc2)ccc1C#N
Plasmodium falciparum [1]
  Inhibition: 100%
Plasmodium falciparum [2]
  Inhibition: 83%
HepG2
  Inhibition: 100%

## O=C(Nc1ccc(Cl)cc1)c1cccc2nc(C(F)(F)F)[nH]c12
Plasmodium falciparum [1]
  Inhibition: 93%
Plasmodium falciparum [2]
  Inhibition: 98%
HepG2
  Inhibition: 84%

## Cl.O=C(Nc1ccc(SC(F)(F)F)cc1)Nc1ccnc2ccccc12
Plasmodium falciparum [1]
  Inhibition: 95%
Plasmodium falciparum [2]
  Inhibition: 42%
HepG2
  Inhibition: 26%

## CC(C)(C)c1ccc(-c2ccccc2CNC(=O)c2cccc(O)c2)cc1
Plasmodium falciparum [1]
  Inhibition: 99%
Plasmodium falciparum [2]
  Inhibition: 88%
HepG2
  Inhibition: 3%

## O=C(Nc1ccc(-c2cccc(-c3nc4cc(F)ccc4[nH]3)c2)cc1)Nc1ccc(F)c(F)c1F
Plasmodium falciparum [1]
  Inhibition: 100%
Plasmodium falciparum [2]
  Inhibition: 98%
HepG2
  Inhibition: 70%

## CN(CCC(O)c1ccc(Cl)c(Cl)c1)CC1CC1C(=O)c1ccccc1 (centres undefined)
Plasmodium falciparum [1]
  Inhibition: 98%
Plasmodium falciparum [2]
  Inhibition: 96%
HepG2
  Inhibition: 11%

## CCn1ccc2c3c(N)nc(N)nc3ccc21
Plasmodium falciparum [1]
  Inhibition: 99%
Plasmodium falciparum [2]
  Inhibition: 2%
HepG2
  Inhibition: 61%

## COc1ccccc1/C=C/C(=O)NC1CCC(CCN2CCc3ccc(-c4cc(C)no4)cc3CC2)CC1.Cl (centres undefined)
Plasmodium falciparum [1]
  Inhibition: 95%
Plasmodium falciparum [2]
  Inhibition: 11%
HepG2
  Inhibition: 47%

## Cc1cc2nc(-c3ccc(C(=O)NCc4ccc(C(C)(C)C)cc4)cc3)[nH]c2cc1C
Plasmodium falciparum [1]
  Inhibition: 100%
Plasmodium falciparum [2]
  Inhibition: 59%
HepG2
  Inhibition: 3%

## O=C(O)C(F)(F)F.c1cncc(CCNCc2cccc(-c3ccc(-c4nc5ccccc5[nH]4)s3)c2)c1
Plasmodium falciparum [1]
  Inhibition: 100%
Plasmodium falciparum [2]
  Inhibition: 97%
HepG2
  Inhibition: 8%

## CCc1cn2c3c(cc(C(=O)N[C@@H](Cc4cccc(Cl)c4)[C@H](O)CNC4CCOCC4)cc13)N(C)S(=O)(=O)CC2.O=CO
Plasmodium falciparum [1]
  Inhibition: 98%
Plasmodium falciparum [2]
  Inhibition: 98%
HepG2
  Inhibition: 2%

## CC(=O)Nc1ccccc1OCc1cc2cc(C(=O)N3CCC(N4C(=O)OCc5ccccc54)CC3)ccc2o1
Plasmodium falciparum [1]
  Inhibition: 99%
Plasmodium falciparum [2]
  Inhibition: 98%
HepG2
  Inhibition: 34%

## CCC(=O)c1cc(C(=O)NCCc2cccc(OC)c2)ccc1OC
Plasmodium falciparum [1]
  Inhibition: 83%
Plasmodium falciparum [2]
  Inhibition: 12%
HepG2
  Inhibition: 0%

## CC1(C)CC(=O)c2c(O)cc(OCc3ccncc3)cc2O1.Cl
Plasmodium falciparum [1]
  Inhibition: 92%
Plasmodium falciparum [2]
  Inhibition: 47%
HepG2
  Inhibition: 80%

## Cc1cc(C(=O)N(Cc2ccc(-c3ccc(CNCCc4ccc(S(C)(=O)=O)cc4)cn3)cc2)C(C)CN(C)C)ccc1[N+](=O)[O-].O=C(O)C(F)(F)F (centres undefined)
Plasmodium falciparum [1]
  Inhibition: 99%
Plasmodium falciparum [2]
  Inhibition: 46%
HepG2
  Inhibition: 17%

## CN(C)c1ccc(-c2cscc2C(=O)NC2CCCN(Cc3cccnc3)C2)cc1.O=C(O)C(F)(F)F (centres undefined)
Plasmodium falciparum [1]
  Inhibition: 89%
Plasmodium falciparum [2]
  Inhibition: 70%
HepG2
  Inhibition: 5%

## CN1CCC(NCc2cccc(-c3cnc(NCc4ccccc4)nc3)c2)CC1.O=C(O)C(F)(F)F
Plasmodium falciparum [1]
  Inhibition: 100%
Plasmodium falciparum [2]
  Inhibition: 67%
HepG2
  Inhibition: 12%

## COc1ccc(CNC(=O)Nc2cc3cc(-c4ccc(CN(C)C)cc4)ccc3n3c(C)nnc23)cc1
Plasmodium falciparum [1]
  Inhibition: 93%
Plasmodium falciparum [2]
  Inhibition: 80%
HepG2
  Inhibition: 99%

## N=C(N)c1ccc(Nc2nccc(Nc3nc(-c4ccccc4)cs3)n2)cc1.O=C(O)C(F)(F)F
Plasmodium falciparum [1]
  Inhibition: 96%
Plasmodium falciparum [2]
  Inhibition: 75%
HepG2
  Inhibition: 13%

## O=C([C@H]1CCCCN1c1ccc([N+](=O)[O-])c2ccccc12)N1CCN(c2ncccn2)CC1
Plasmodium falciparum [1]
  Inhibition: 97%
Plasmodium falciparum [2]
  Inhibition: 5%
HepG2
  Inhibition: 50%

## Cc1ccc2nc(C)cc(NC(=O)Nc3ccc(N(C)C)cc3)c2c1
Plasmodium falciparum [1]
  Inhibition: 100%
Plasmodium falciparum [2]
  Inhibition: 41%
HepG2
  Inhibition: 12%

## CC1(C)C(N(O)C(=O)Nc2ccc(Cl)c(Cl)c2)N(c2ccc(Cl)c(Cl)c2)C(=O)N1CCc1ccccc1 (centres undefined)
Plasmodium falciparum [1]
  Inhibition: 91%
Plasmodium falciparum [2]
  Inhibition: 93%
HepG2
  Inhibition: 10%

## O=C(c1ccc([N+](=O)[O-])o1)N1CCC(c2cn(Cc3cccc(F)c3)c3ccccc23)CC1
Plasmodium falciparum [1]
  Inhibition: 97%
Plasmodium falciparum [2]
  Inhibition: 95%
HepG2
  Inhibition: 1%

## CC(=O)N(C)c1cccc(C(=O)Nc2cccc(-c3cccc(-c4nc5cc(C(F)(F)F)ccc5[nH]4)c3)c2)c1
Plasmodium falciparum [1]
  Inhibition: 97%
Plasmodium falciparum [2]
  Inhibition: 41%
HepG2
  Inhibition: 49%

Source: ChEMBL document CHEMBL1157539, “Thousands of chemical starting points for antimalarial lead identification” (Nature, 2010)
